Experimental data as given in PubChem BioAssay (NCI).
This is part of a sample that, as a whole, favours compounds with a hit. Of some 83,000 tested, about 20% had one in any assay.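 Note: values are percent growth. 100 is the growth of untreated cells, values between 100 and 0 indicate rising inhibition; between -100 and 0 indicates cell death.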 Unmarked numbers belong to inactive results. The source made the active and inactive calls. How the source made its calls: active means growth percent below 10; inactive means the rest.

Columns and labels:
Assay in all cases: NCI-60 one-dose screen, 48 h (100 = growth as untreated, 0 = no growth, -100 = all killed)
Details in all cases: 10 µM unless noted
[1] = system: NCI-H23 lung
[2] = system: NCI-H226 lung
[3] = system: NCI-H322M lung
[4] = system: HOP-62 NSCLC
[5] = system: NCI-H460 lung
[6] = system: HOP-92 NSCLC
[7] = system: NCI-H522 lung
[8] = system: A549/ATCC NSCLC
[9] = system: 786-0 renal
[10] = system: COLO 205 colon

`CCOC(=O)c1c(-c2ccc(Cl)cc2)c(C#N)c2c(C#N)c(N)nn2c1N` was tested, and the growth [1] was 85.9%, the growth [2] was 87.4% and the growth [3] was 83.4%. For the same compound, the growth [4] was 74.9%, the growth [5] was 77.3% and the growth [6] was 63.1%. It also gave a growth [7] of 37.4%, a growth [8] of 51.3% and a growth [9] of 82.6%. For the same compound, the growth [10] was 69.8%.

`O=C(NCc1ccc2c(c1)OCO2)NCC1CCCC(CNC(=O)NCc2ccc3c(c2)OCO3)C1` (centres undefined) showed a growth [1] of 99.7%, a growth [2] of 100% and a growth [3] of 108%. It also gave a growth [4] of 102%, a growth [5] of 101% and a growth [6] of 103%. The growth [7] was 89.4%, the growth [8] was 96.9% and the growth [9] was 97.6%. For the same compound, the growth [10] was 119%.

With `Cc1nc2sc(C(=O)Nc3ccccc3)c(N)c2cc1C(=O)/C=C/c1ccccc1` the growth [1] was 10.9%, the growth [2] was 5.17% (active) and the growth [3] was 10.7%. The growth [4] was -26.2% (active), the growth [5] was -71% (active) and the growth [6] was 6.29% (active). For the same compound, the growth [7] was -42.5% (active), the growth [8] was 13.2% and the growth [9] was -57.2% (active). The growth [10] was 14.2%.

With `Cc1c(N2CN3C[C@H](C)N4CN(c5c(C)n(C)n(-c6ccccc6)c5=O)CN5C[C@@H](C)N(C2)C3C54)c(=O)n(-c2ccccc2)n1C` (some centres undefined) the growth [1] was 95.1%, the growth [2] was 101% and the growth [3] was 103%. It also gave a growth [4] of 103%, a growth [5] of 101% and a growth [6] of 90.8%. The growth [7] was 98.9%, the growth [8] was 106% and the growth [9] was 102%. It also gave a growth [10] of 109%.

For `COc1cccc(Nc2ccnc3[nH]c4ccc([N+](=O)[O-])cc4c23)c1`, the growth [1] was 64.5%, the growth [2] was 48.7% and the growth [3] was 84.3%. It also gave a growth [4] of 34.6%, a growth [5] of 30.7% and a growth [6] of 31.5%. For the same compound, the growth [7] was 30.4%, the growth [8] was 37% and the growth [9] was 25.7%. It also gave a growth [10] of 51.7%.

Work on `Nc1c(C(=O)O)cc(Cl)cc1[N+](=O)[O-]` yielded a growth [1] of 90.6%, a growth [2] of 96.4% and a growth [3] of 103%. The growth [4] was 89.7%, the growth [5] was 108% and the growth [6] was 58.7%. It also gave a growth [7] of 98.4%, a growth [8] of 97.6% and a growth [9] of 96.1%. For the same compound, the growth [10] was 115%.

In the case of `Fc1ccc(COc2ccc(Nc3ncnc4sc5c(c34)CCCC5)cc2)cc1`, the growth [1] was 99.4%, the growth [2] was 102% and the growth [3] was 86.9%. It also gave a growth [4] of 97.2%, a growth [5] of 97.3% and a growth [6] of 88.9%. It also gave a growth [7] of 73%, a growth [8] of 88.4% and a growth [9] of 94.6%. It also gave a growth [10] of 103%.

`COc1cc(/C=C\c2cc(/C=C\c3ccc(O)c(OC)c3)n(C(=O)CNc3ccc(Cl)cc3)n2)ccc1O` gave a growth [1] of 24%, a growth [2] of 51.2% and a growth [3] of 39.2%. For the same compound, the growth [4] was 23.3%, the growth [5] was 6.98% (active) and the growth [6] was 66.9%. For the same compound, the growth [7] was 2.11% (active), the growth [8] was 19.5% and the growth [9] was 15.7%. It also gave a growth [10] of 90.4%.

With `O=C(Nc1ccccc1O)c1ccccc1Nc1ccnc(C(F)(F)F)c1` the growth [1] was 94.5%, the growth [2] was 70.4% and the growth [3] was 114%. It also gave a growth [4] of 99.5%, a growth [5] of 97.3% and a growth [6] of 88%. It also gave a growth [7] of 83.9%, a growth [8] of 114% and a growth [9] of 104%. It also gave a growth [10] of 148%.

In the case of `N#Cc1c(-c2cccc([N+](=O)[O-])c2)cc(-c2ccc(Nc3nc(Nc4ccc(F)cc4)nc(Nc4ccc(F)cc4)n3)cc2)nc1N`, the growth [1] was 98.6%, the growth [2] was 123% and the growth [3] was 97.9%. For the same compound, the growth [4] was 85.9%, the growth [5] was 146% and the growth [6] was 55.4%. The growth [7] was 104%, the growth [8] was 86% and the growth [9] was 94.6%. The growth [10] was 117%.

With `O=C1OCC2=C1C(c1cccc(C(F)(F)F)c1)c1cc3c(cc1N2CCO)OCO3` (centres undefined) the growth [1] was 29.5%, the growth [2] was 66% and the growth [3] was 42.4%. For the same compound, the growth [4] was 33%, the growth [5] was 13% and the growth [6] was 51.4%. It also gave a growth [7] of 16.1%, a growth [8] of 28.9% and a growth [9] of 28.5%. The growth [10] was -2.39% (active).

`COc1ccc(C2C3=C(COC3=O)N(CCO)c3cc4c(cc32)OCCO4)cc1OC` (centres undefined) showed a growth [1] of 34.3%, a growth [2] of 41.2% and a growth [3] of 51.4%. For the same compound, the growth [4] was 46.3%, the growth [6] was 40.8% and the growth [8] was 51.2%. For the same compound, the growth [9] was 27.7% and the growth [10] was -4.68% (active).

With `CCCCN1C(=O)/C(=c2\sc3n(c2=O)NC2C(N=3)N(CC)C(=O)N2CC)c2ccccc21` (centres undefined) the growth [1] was 46.9%, the growth [2] was 70.4% and the growth [3] was 69.9%. It also gave a growth [4] of 71.7%, a growth [6] of 60% and a growth [7] of 21.4%. It also gave a growth [8] of 36.6%, a growth [9] of 53.6% and a growth [10] of 24.9%.

For `CCc1ccc(CCC(=O)Nc2ncc(Cc3ccc(Cl)cc3)s2)o1`, the growth [1] was 54.9%, the growth [2] was 61.8% and the growth [3] was 52%. For the same compound, the growth [4] was 30.9%, the growth [6] was 69.8% and the growth [7] was -3.33% (active). The growth [8] was 29.6%, the growth [9] was 41.2% and the growth [10] was 12.3%.

With `CC1(C)CC[C@]2(C(=O)N3CCOCC3)CC[C@]3(C)C(=CC[C@@H]4[C@@]5(C)C/C(=C/c6ccncc6)C(=O)C(C)(C)[C@@H]5CC[C@]43C)[C@@H]2C1` the growth [1] was 19.5%, the growth [2] was -20.4% (active) and the growth [3] was 40.9%. The growth [4] was 19.8%, the growth [6] was -6.7% (active) and the growth [7] was -1.2% (active). For the same compound, the growth [8] was 15.2%, the growth [9] was 26.2% and the growth [10] was -21.1% (active).

Work on `Nc1nc(C(=O)N/N=C/c2ccc(N3CCOCC3)cc2)nn1-c1ccc(S(N)(=O)=O)cc1` yielded a growth [1] of 100%, a growth [2] of 96.7% and a growth [3] of 106%. For the same compound, the growth [4] was 103%, the growth [6] was 97.7% and the growth [7] was 101%. It also gave a growth [8] of 100%, a growth [9] of 95.7% and a growth [10] of 120%.

`O=C(CSc1nc2ccc([N+](=O)[O-])cc2[nH]1)Nc1ccc(Br)cc1` showed a growth [1] of 44.1%, a growth [2] of 47.9% and a growth [3] of 86.7%. For the same compound, the growth [4] was 50.9%, the growth [6] was -8.92% (active) and the growth [7] was 20.9%. For the same compound, the growth [8] was 44.5%, the growth [9] was 48.3% and the growth [10] was 41.2%.

For `O=C1c2cc3c(cc2-c2c1c1ccc(Cl)cc1c(=O)n2C[C@H](O)CO)OCO3`, the growth [1] was -11.4% (active), the growth [2] was -77.7% (active) and the growth [3] was -14.3% (active). The growth [4] was -19.8% (active), the growth [6] was -11% (active) and the growth [7] was -12.7% (active). The growth [8] was -18.6% (active), the growth [9] was -42.2% (active) and the growth [10] was -28.1% (active).

Work on `CC1COCC(C)N1C1=C(Cl)C(=O)c2ccccc2C1=O` (centres undefined) yielded a growth [1] of 63%, a growth [2] of 97.3% and a growth [3] of 94%. For the same compound, the growth [4] was 99.2%, the growth [6] was 53.4% and the growth [7] was 36.3%. The growth [8] was 97.1%, the growth [9] was 102% and the growth [10] was 104%.

`COC(=O)C1=C(C)NC(C)=C(C(=O)OCC(C)C)C1c1ccccc1[N+](=O)[O-]` (centres undefined) gave a growth [1] of 58.4%, a growth [2] of 93.1% and a growth [3] of 65.4%. The growth [4] was 79.1%, the growth [6] was 47.3% and the growth [7] was 25.4%. For the same compound, the growth [8] was 65.4%, the growth [9] was 59% and the growth [10] was 91.1%.

In the case of `O=C1C(Cl)=C(NCCN2CCOCC2)C(=O)c2ncccc21`, the growth [1] was -41.8% (active), the growth [2] was -37.8% (active) and the growth [3] was 1.09% (active). The growth [4] was -63% (active), the growth [6] was 72.6% and the growth [7] was -74% (active). For the same compound, the growth [8] was -54.3% (active), the growth [9] was 18.1% and the growth [10] was -75.2% (active).

In the case of `O=C1/C=C/[C@@H](O)[C@@H]2C[C@@H](O)C[C@H]2/C=C/CCC[C@H](CCOCc2ccccc2)O1`, the growth [1] was 7.5% (active), the growth [2] was -32.3% (active) and the growth [3] was 31%. For the same compound, the growth [4] was 30.9%, the growth [6] was -16% (active) and the growth [7] was -38.8% (active). The growth [8] was 14.5%, the growth [9] was -51% (active) and the growth [10] was -74.5% (active).

In the case of `N=C(N)SCc1cccc2c(CSC(=N)N)cccc12`, the growth [1] was 99.2%, the growth [2] was 87.9% and the growth [3] was 90.7%. It also gave a growth [4] of 95.1%, a growth [6] of 83.8% and a growth [8] of 96.6%. It also gave a growth [9] of 99.3% and a growth [10] of 108%.

For `CNC(=O)c1cc(Oc2ccc3nc(NC(=O)Nc4ccc(Cl)c(Cl)c4)sc3c2)ccn1`, the growth [1] was 28.9%, the growth [2] was 23.1% and the growth [3] was 63.7%. It also gave a growth [4] of 14.7%, a growth [6] of 64.4% and a growth [8] of 10.9%. The growth [9] was 40.5% and the growth [10] was 80.8%.

In the case of `CCCCn1sc(=O)n(Cc2ccc(CNC(=O)OCc3ccc4c(Cl)cc(Cl)c(O)c4n3)cc2)c1=O`, the growth [1] was 75.3%, the growth [2] was 73.2% and the growth [3] was 61.5%. The growth [4] was 40.4%, the growth [6] was 74.5% and the growth [7] was 69.9%. For the same compound, the growth [8] was 48.7%, the growth [9] was 67.9% and the growth [10] was 98.1%.

Work on `COc1ccc(/C=C/C(=O)c2ccc(NC(=O)CSc3nnc(-c4cc(-c5ccccc5)nc5ccccc45)n3-c3ccccc3)cc2)cc1` yielded a growth [1] of 93.2%, a growth [2] of 102% and a growth [3] of 99.6%. The growth [4] was 97.3%, the growth [6] was 84.9% and the growth [7] was 83.9%. It also gave a growth [8] of 97.9%, a growth [9] of 95.4% and a growth [10] of 110%.

`COc1ccc(NC(=O)c2cccc(C3CCc4c(cc(OC)c(OC)c4OC)O3)c2)cc1` (centres undefined) gave a growth [1] of 52.1%, a growth [2] of 47.5% and a growth [3] of 53.9%. For the same compound, the growth [4] was 30.7%, the growth [6] was -2.49% (active) and the growth [7] was 21.8%. The growth [8] was 32.1%, the growth [9] was 26.1% and the growth [10] was 41.3%.

Compound `O=C1Nc2ccc(F)cc2/C1=C\c1nc(-c2ccccc2F)n2ccccc12` has a growth [1] of 75.9%, a growth [2] of 104% and a growth [3] of 91.7%. For the same compound, the growth [4] was 94.4%, the growth [6] was 79.8% and the growth [7] was 52.1%. The growth [8] was 86.1%, the growth [9] was 105% and the growth [10] was 93%.

For `Cc1ncc(C(=O)Nc2ccc(CN3CCN(C)CC3)c(C(F)(F)F)c2)cc1C#Cc1cnc(N)c2ccncc12`, the growth [1] was -65% (active), the growth [2] was -5.01% (active) and the growth [3] was -32.5% (active). The growth [4] was -54.8% (active), the growth [6] was -52.2% (active) and the growth [7] was -79% (active). For the same compound, the growth [8] was -40.4% (active), the growth [9] was -45% (active) and the growth [10] was -84.1% (active).
